Reference: PubChem BioAssay (NCI)
About 83,000 compounds went through this panel and 20% of them were active in at least one assay; those are over-represented in the sample as a whole.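 Activity criterion: percent growth below 10, measured after cells in 96-well plates were exposed to a single compound concentration for 48 hours.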 A number with no mark means an inactive call. Activity calls are given as the source filed them.

Legend:
Assay in all cases: NCI-60 one-dose screen, 48 h (100 = growth as untreated, 0 = no growth, -100 = all killed)
Settings in all cases: 10 µM unless noted
NCI-H23 lung = test system: NCI-H23 lung
NCI-H226 lung = test system: NCI-H226 lung
NCI-H322M lung = test system: NCI-H322M lung
HOP-62 NSCLC = test system: HOP-62 NSCLC
NCI-H460 lung = test system: NCI-H460 lung
HOP-92 NSCLC = test system: HOP-92 NSCLC
NCI-H522 lung = test system: NCI-H522 lung
A549/ATCC NSCLC = test system: A549/ATCC NSCLC
786-0 renal = test system: 786-0 renal
COLO 205 colon = test system: COLO 205 colon
DU-145 prostate = test system: DU-145 prostate
K-562 leukemia = test system: K-562 leukemia
MALME-3M melanoma = test system: MALME-3M melanoma
MDA-MB-231 breast = test system: MDA-MB-231 breast
RXF 393 renal = test system: RXF 393 renal
SF-268 CNS = test system: SF-268 CNS
SF-295 CNS = test system: SF-295 CNS
SF-539 CNS = test system: SF-539 CNS
UACC-257 melanoma = test system: UACC-257 melanoma
M14 melanoma = test system: M14 melanoma

Compound | growth (NCI-H23 lung) [%] | growth (NCI-H226 lung) | growth (NCI-H322M lung) [%] | growth (HOP-62 NSCLC) [%] | growth (NCI-H460 lung) | growth (HOP-92 NSCLC) [%] | growth (NCI-H522 lung) | growth (A549/ATCC NSCLC) [%] | growth (786-0 renal) [%] | growth (COLO 205 colon) | growth (DU-145 prostate) | growth (K-562 leukemia) [%] | growth (MALME-3M melanoma) [%] | growth (MDA-MB-231 breast) | growth (RXF 393 renal) | growth (SF-268 CNS) [%] | growth (SF-295 CNS) | growth (SF-539 CNS) | growth (UACC-257 melanoma) [%] | growth (M14 melanoma)
CCOC(OCC)C(=O)c1ccccc1 | 127 | 98.9% | 100 | 98.5 | 99.7% | 41.3 | 85.2% | 90.2 | 107 | 104% | 106% | 109 | 93.8 | 111% | 109% | 99.2 | 113% | 88.2% | 85.9 | 101%
CC(C)C(=O)OCCOc1ccc(C(C)(C)C)cc1 | 103 | 99.4% | 101 | 102 | 102% | 97.7 | 84.8% | 88.4 | 101 | 108% | 104% | 103 | 97.3 | 90.5% | 109% | 96.1 | 99.3% | 99.5% | 87.7 | 107%
COc1cc(C(=O)N2CCN(c3ccccc3)CC2)c2ccccc2n1 | 21.2 | 37.3% | 44.3 | 41.1 | 8.4% (active) | 62.3 | -7.75% (active) | 25.3 | 26 | -44.9% (active) | 1.57% (active) | 16.5 | 54.6 | 5.71% (active) | -39.8% (active) | 42.9 | 7.61% (active) | -4.8% (active) | 51.1 | 0.444% (active)
Nc1nc(Cl)cc(Cl)n1 | 95.9 | 101% | 99 | 85.2 | 106% | 113 | 81.9% | 81 | 103 | 96.8% | 108% | 92.3 | 90.8 | 114% | 102% | 100 | 106% | 107% | 85.5 | 96.4%
CCOC(=O)C(C#N)=C1CCN(C)CC1 | 94.3 | 111% | 107 | 104 | 111% | 97.9 | 105% | 101 | 110 | 108% | 123% | 116 | 124 | 119% | 115% | 102 | 103% | 105% | 93.9 | 105%
Cc1ccc(N2C(=O)c3cccc4c(N)c(S(=O)(=O)O)cc(c34)C2=O)cc1 | 95.7 | 89.7% | 114 | 107 | 104% | 86.1 | 84.5% | 104 | 104 | 109% | 120% | 103 | 135 | 106% | 111% | 108 | 129% | 107% | 114 | 111%
CC(=O)NC(CCC(=O)c1ccccc1)C(=O)O (stereo not given) | 101 | 91.1% | 98.5 | 76.2 | 102% | 97.6 | 90.2% | 63.3 | 87.9 | 108% | 107% | 108 | 96.6 | 107% | 105% | 101 | 101% | 91.2% | 76.7 | 90.9%
CCN(CC)CCN1CNC(=S)NC1 | 99.2 | -70.2% (active) | 108 | 98.8 | 114% | 96.5 | 94.6% | 106 | 101 | 106% | 106% | 102 | 103 | 114% | 114% | 102 | 102% | 103% | 111 | 102%
